Drawing on PubChem BioAssay AID489018 (Southern Research Specialized Biocontainment Screening …, 2010), this text covers outcome for 119 compounds.

Screen size: about 2,300 compounds; about 350 (15%) were called active. How the calls were made is not given here. A selection follows. A call without a number means that no potency is given here. Potency and affinity values are given separately.

The test can be described thus: HepG2 cell cytotoxicity, dose response, cytotoxicity control for non-replicating M. tuberculosis project (AID 489018).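 Further: HepG2 human liver cells.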 Particulars: series mostly up to 20 µM.
As to `Cc1cc(C)n2[nH]c(=O)c(N=Nc3cccc(Cl)c3)c2n1`, the result was inactive.
For `CN=C1S/C(=C\c2ccc(OCC(=O)OC)c(OC)c2)C(=O)N1C` the value was “inactive”.
For `COc1cccc(OCCNC(=O)c2cc([N+](=O)[O-])cc([N+](=O)[O-])c2)c1` the value was “inactive”.
For `Cc1n[nH]c(C)c1CCOc1ccc(C(C)C)cc1` the value was “inactive”; for `CC(C)c1ccc(OCC(=O)NNC(=O)c2cnccn2)cc1`, “inactive”; for `O=C1Nc2ccccc2/C1=C/C(=O)c1cccs1`, “inactive”.
Take `O=C(COC(=O)c1ccc(O)cc1O)c1ccc2c(c1)OCO2`: the outcome was inactive.
The entry for `O=C(NN=C(Cc1ccccc1)Cc1ccccc1)c1ccncc1` is “inactive”; for `CCCCCn1c(=O)c2ccccc2n2c(CCl)nnc12` it is “inactive”; for `CC(C)(C)Nc1nc(NC(C)(C)C)nc(-n2ccnc2)n1` it is “inactive”.
The entry for `CN1/C(=C\C(=O)COC(=O)C2COc3ccccc3O2)C(C)(C)c2ccccc21` (centres undefined) is “inactive”; for `Cc1cccc(-c2nnc3sc(-c4ccccc4C)nn23)c1` it is “inactive”.
For `Cc1cc(C)cc(OC(=O)CCN2C(=O)c3ccccc3C2=O)c1` the value was “inactive”.
Regarding `Cc1cc(N2CCN(c3ccccc3)CC2)nc(-n2nc(C)cc2C)n1`, the compound was called inactive.
The entry for `Cc1cc(N2CCC(C)CC2)nc(-n2nc(C)cc2C)n1` is “inactive”; for `CCOc1ccc(Nc2cc(C)nc(-n3nc(C)cc3C)n2)cc1` it is “inactive”.
For `COc1ccc(/C=N/Nc2cc(C)nc(-n3nc(C)cc3C)n2)c(OC)c1` the value was “inactive”; for `Cc1ccc(NC(=O)ON=C2CCCC2)cc1`, “inactive”; for `Cc1cc(NC(=O)C2CCCCC2)n(-c2nc3ccccc3[nH]2)n1`, “inactive”.
The entry for `O=C(OCn1nnc2ccccc2c1=O)c1cccs1` is “inactive”.
On to `COc1cc(/C=N/NC(=O)c2ccncc2)ccc1OC(=O)c1cccc(F)c1`, for which the compound was called inactive.
The entry for `O=C(NCCCN1CCOCC1)c1c(O)c2cc(Br)cc(Br)c2[nH]c1=O` is “inactive”; for `CC(C)Cc1nnc(NC(=O)CCS(=O)(=O)c2ccc(Cl)cc2)s1` it is “inactive”.
`C=CCNc1nnc(Sc2ncccc2[N+](=O)[O-])s1`: the call was inactive.
The entry for `Cc1cccc(OC(=O)c2sc3ncn(C)c(=O)c3c2C)c1` is “inactive”; for `COc1cccc(N2C(=O)NC(=O)/C(=C/c3ccc([N+](=O)[O-])s3)C2=O)c1` it is “inactive”.
For `CCCc1nnc(NC(=O)c2cc3ccccc3oc2=O)s1` the value was “inactive”.
For `CCc1ccc(OCC(=O)Nc2ccncc2)c(Br)c1` the value was “inactive”.
Turning to `Cc1ccsc1C(=O)OCC(=O)Nc1nnc(-c2ccccc2)o1`, the result was inactive.
For `CC(C)(C)c1ccc(C(=O)Nc2nnc(C3=COCCO3)o2)cc1` the value was “inactive”; for `Cc1ccccc1C(=O)Nc1nnc(-c2ccco2)o1`, “inactive”.
The entry for `O=C(CCS(=O)(=O)c1ccccc1)Nc1nnc(-c2ccco2)o1` is “inactive”; for `CCOc1ccc(C(=O)Nc2nnc(C3=COCCO3)o2)cc1` it is “inactive”.
For the compound `O=C(Nc1nnc(C2=COCCO2)o1)c1ccc(Cc2ccccc2)cc1`, the result was inactive.
Take `Cc1cc(C(=O)COc2cccc3cccnc23)c(C)n1C`: the compound was classed as inactive.
For `CN(O)/C=c1/ccc2c(n1)C(=O)C=CC=2`, the outcome was inactive.
The entry for `Cc1ccc(-c2cc(C(F)F)nc(S(C)(=O)=O)n2)cc1` is “inactive”; for `CN1C(=O)NC(=O)/C(=C/c2ccc([N+](=O)[O-])s2)C1=O` it is “inactive”.
For the compound `CC1Cc2cc(/C=C3/SC(=S)NC3=O)ccc2O1` (centres undefined), the result was inactive.
With `COc1ccc(S(=O)(=O)N(C(C)=O)c2ccc(OC(C)=O)c3ccccc23)cc1[N+](=O)[O-]`, the result was inactive.
For the compound `Cc1ccccc1Nc1c(-c2ccccn2)nc2ccccn12`, the compound was classed as inactive.
The entry for `O=C(CCN1CCOCC1)c1ccc(Br)cc1` is “inactive”; for `O=c1[nH]c(O)c(/C=C2/C=CC(c3cc(Cl)ccc3Cl)=N2)c(=O)[nH]1` it is “inactive”; for `CCOC(=O)Cc1cc(=O)n2[nH]cc(-c3ccc(Cl)cc3)c2n1` it is “inactive”.
For the compound `CCOC(=O)C1(O)CC(C)=NN1C(=O)c1cccc(Br)c1` (centres undefined), the call was inactive.
For `CN(C)CCOc1nc(-c2ccccc2)nc2c1oc1ccccc12` the value was “inactive”; for `COc1ccc(CN2C(=O)/C(=C/c3ccncc3)SC2=S)cc1`, “inactive”.
For `Cc1ccccc1OCC(=O)OCC(=O)c1ccc[nH]1` the value was “inactive”.
The entry for `Cc1cc(CC(C)C)n(-c2nc3ccccc3c(=O)n2OCC(N)=O)n1` is “inactive”.
With `O=C1/C(=C/c2ccccn2)COc2ccccc21`, the compound was called inactive.
Turning to `Cc1ccc(OCC(=O)OCc2c(C)noc2C)cc1C`, the call was inactive.
`COc1cc(N=c2ssnc2Cl)cc(OC)c1`: the compound was called inactive.
The entry for `COc1cc(OC)nc(-n2ncc(Br)c(Br)c2=O)n1` is “inactive”.
With `Cc1ccc(OCC(=O)Nc2ccc([N+](=O)[O-])cc2)cc1`, the compound was called inactive.
For `Cc1ccc(NC(=O)COCC(=O)Nc2ccc(C)cc2)cc1` the value was “inactive”; for `CC(=O)OCCN(C)c1cc(SC(C)C)c2nonc2c1[N+](=O)[O-]`, “inactive”; for `CC(=O)OCCNc1cc(SCc2ccco2)c2nonc2c1[N+](=O)[O-]`, “inactive”.
The entry for `Cc1cccc(Cc2cnc(NC(=O)C3=NCCN3)s2)c1` is “inactive”; for `S=C1SCN(Cc2cccnc2)CN1Cc1ccccc1` it is “inactive”; for `O=C1N(c2ccc3c(c2)OCCO3)C(c2ccccc2)C1(F)F` (centres undefined) it is “inactive”.
For `COc1ccc(CNC(=O)c2cc3cccc(O)c3oc2=N)cc1` the value was “inactive”; for `Clc1ccc(CN2C3=NCCCN3c3ccccc32)cc1`, “inactive”; for `COc1ccccc1NC(=O)C(=O)/C=C(\O)c1ccccc1`, “inactive”.
On to `COc1ccc(NC(=O)c2ccc(-c3ccc([N+](=O)[O-])cc3)o2)cc1OC`, for which the compound was classed as inactive.
Consider `O=C(Nc1nnc(C2=COCCO2)o1)c1ccc(F)cc1`, for which the compound was called inactive.
Consider `Cc1nnc(NC(=O)c2ccc3ccccc3c2)o1`, for which the result was inactive.
For `CCCCCCOC(=O)C(C#N)c1nc2ccccc2nc1N1CCN(CC)CC1` (centres undefined) the value was “inactive”; for `CCCNC(=O)NC(=O)COc1ccc(-c2ccc(C#N)cc2)cc1`, “inactive”.
The entry for `Cc1cccc(OC(=O)c2ccc3nccnc3c2)c1` is “inactive”; for `O=C1CC(=O)CC(c2ccccc2)C1` it is “inactive”.
The entry for `CCOC(=O)CN1NC2(CCCC(C)C2)NC1=S` (centres undefined) is “inactive”; for `CCOC(=O)COc1ccc2c(=O)c(-c3ccccc3)coc2c1` it is “inactive”; for `O=C(N/N=C/c1ccc(OC(=O)c2cccs2)cc1)c1ccccn1` it is “inactive”.
With `O=c1oc(-c2ccccc2[N+](=O)[O-])nc2ccccc12`, the compound was classed as inactive.
Take `CN(/N=C/c1ccc([N+](=O)[O-])o1)c1ccccc1`: the outcome was inactive.
In the case of `Nc1nc2ccccc2n1CCOc1ccc(Br)cc1`, the call was inactive.
For `Cc1c(C(=O)NNC(=O)c2csc(N3CCOCC3)n2)oc2ccccc12`, the outcome was inactive.
For `O=C(N/N=C/C=C/c1cccc([N+](=O)[O-])c1)c1ccncc1` the value was “inactive”; for `O=C(Nc1nccs1)c1cc2cc(Cl)ccc2oc1=O`, “inactive”; for `CCCCCn1nnc2c(=O)oc3ccccc3c21`, “inactive”.
In the case of `Cc1cc(=O)[nH]c(-n2nc(C)cc2C)n1`, the outcome was inactive.
The entry for `O=C(Nc1ccc(-c2nc3ccccc3c(=O)o2)cc1)c1ccco1` is “inactive”; for `CC(C)Oc1ccc(CNC(=O)Oc2ccccc2)cc1` it is “inactive”.
With `COc1ccc(C(C)NC(=O)CCc2ccccc2)cc1` (centres undefined), the call was inactive.
`COc1ccc(C(O)CNc2ccc(C)cc2)cc1` (centres undefined): the outcome was inactive.
For `Cc1cc(OCCOCCNCc2ccccc2)ccc1C(C)C` the value was “inactive”.
The entry for `Cn1c(CNc2ccccc2O)nc2ccccc21` is “inactive”; for `CCCCN1CCC(O)(c2ccccc2)C(C(=O)c2ccccc2)C1` (centres undefined) it is “inactive”; for `O=C(Nc1ccccc1F)c1ccc([N+](=O)[O-])s1` it is “inactive”.
The entry for `CCOc1ccc(OCc2ccc(C(=O)OCc3ccccn3)o2)cc1` is “inactive”; for `Cc1ccc(-c2nc3ccccn3c2Nc2ccccc2)o1` it is “inactive”.
On to `CCc1ccc(NC(=O)C(=O)NNC(=O)c2cccc(OC)c2)cc1`, for which the compound was classed as inactive.
For `Cc1ccc(NCCC(=O)c2cccs2)cc1` the value was “inactive”; for `CC1(C(=O)OCC(=O)Nc2nnc(-c3ccccc3)o2)CC1(Cl)Cl` (centres undefined), “inactive”; for `O=C(COc1ccc(Cl)cc1)Nc1ccc(Cl)cn1`, “inactive”.
For `Cn1c(=O)c(Oc2ccc(Cl)cc2)c(O)c2ccccc21` the value was “inactive”; for `CC1CCCN(CCCOc2ccc([N+](=O)[O-])cc2)C1` (centres undefined), “inactive”.
For `Cc1ccccc1OCCNc1cc(N2CC(C)NC(C)C2)ccc1[N+](=O)[O-]` (centres undefined) the value was “inactive”; for `CCOc1ccc(-c2cc(CCCC(=O)NCCC(C)C)no2)cc1`, “inactive”.
In the case of `Cc1ccc(C2=N/C(=C\c3cccnc3)C(=O)O2)cc1`, the call was inactive.
With `O=C1OC(/C=C/c2ccccc2)=NC/1=C\c1cccnc1`, the result was inactive.
The entry for `COc1ccc(-c2cc(=O)oc(-c3cccc(C)c3)n2)cc1` is “inactive”; for `O=C(CCC1CCCC1)Nc1ccc(Br)cn1` it is “inactive”; for `CCOC(=O)c1sc2nc(CSc3ccccc3)nc(NCCN(C)C)c2c1C` it is “inactive”.
For `Cc1cc(C)n(-c2nc(NCCCO)c3c4c(sc3n2)CCCC4)n1` the value was “inactive”; for `CC1=C/C(=N\OS(=O)(=O)c2ccccc2)C(C)=CC1=O`, “inactive”; for `O=C1CSC(=S)N1Cc1cccnc1`, “inactive”.
For `COc1cccc(C(=O)OCn2nnc3ccccc3c2=O)c1OC` the value was “inactive”; for `O=C(OCn1nnc2ccccc2c1=O)c1ccc(Br)o1`, “inactive”.
As to `c1ccc(-c2nc3c(ccc4ccccc43)[nH]2)nc1`, the result was inactive.
The entry for `O=[N+]([O-])c1ccc(-c2nc3ccc([N+](=O)[O-])cc3[nH]2)cc1` is “inactive”.
For `CCOC(=O)CNCCC(=O)c1ccc(Br)cc1` the value was “inactive”.
Take `COc1cc(OC)c2c(OC)cccc2n1`: the call was inactive.
For `CCN1CCN(c2ccc(S(=O)(=O)N3CCCCC3)cc2NC(=O)c2ccc([N+](=O)[O-])s2)CC1` the value was “inactive”; for `C/C(=N/NC(=O)c1cc2ccccc2cc1O)C1C(=O)c2ccccc2C1=O`, “inactive”; for `CCN(CC)c1ccc2cc(C(=O)NCc3ccc(F)cc3)c(=N)oc2c1`, “inactive”.
The entry for `COCCSc1nnc(NC(=O)CCS(=O)(=O)Cc2ccccc2)s1` is “inactive”; for `CCC(C)n1nnc2c(=O)oc3ccccc3c21` (centres undefined) it is “inactive”; for `O=C(Nc1ncc([N+](=O)[O-])s1)c1cccs1` it is “inactive”.
